# Results filed as inconclusive are left out. Entries that show only a call come without a potency. A number with no mark means an inactive call. The source made the active and inactive calls. Unless noted, calls follow the shape of the dose curve; as a rule, active = well fitted curve in the direction sought with a large enough effect in the repeat runs; inconclusive = weak or mixed curves; inactive = no such curve, though single readings can be large; an effect the other way counts as inactive or inconclusive.
# Experiments:
# [1] = target: Retinoic acid receptor RXR-alpha (Homo sapiens) (UniProt P19793); assay: qHTS assay to identify small molecule agonists of the RXR signaling pathway (AID 1159527; calls by dose curve; also: nearly all actives have a fitted effect of over 35% in size)
# Retinoic acid receptor RXR-alpha (Homo sapiens), sequence (P19793 whole entry, looked up): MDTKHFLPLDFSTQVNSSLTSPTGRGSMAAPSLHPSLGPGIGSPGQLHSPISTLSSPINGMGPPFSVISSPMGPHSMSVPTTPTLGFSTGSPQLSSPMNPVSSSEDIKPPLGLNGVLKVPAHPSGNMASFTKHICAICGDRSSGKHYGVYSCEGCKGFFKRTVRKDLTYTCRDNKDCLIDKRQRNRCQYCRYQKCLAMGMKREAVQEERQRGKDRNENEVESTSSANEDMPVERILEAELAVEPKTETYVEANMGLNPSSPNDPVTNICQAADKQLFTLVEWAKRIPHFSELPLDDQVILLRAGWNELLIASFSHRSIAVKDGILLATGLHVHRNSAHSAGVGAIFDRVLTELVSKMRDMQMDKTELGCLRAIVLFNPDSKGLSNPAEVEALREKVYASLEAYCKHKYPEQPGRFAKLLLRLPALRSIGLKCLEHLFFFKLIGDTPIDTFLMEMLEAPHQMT
# Procedure, shortened: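 Agonist mode; 9-cis retinoic acid positive control. HEK 293T UAS-bla reporter cells, 2% charcoal-stripped FBS, 16 hr compound exposure at 37 C/5% CO2. LiveBLAzer B/G FRET substrate 2 hr RT; ex 405, em 460/530 nm.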
# [2] = qHTS assay to identify small molecule agonists of the RXR signaling pathway - cell viability counter screen (AID 1159529); also: nearly all actives have a fitted effect of over 50% in size; also: potency is read from the fitted curve at half-maximal effect; as to activity change, negative = cytotoxicity: series mostly up to about 77 µM
# Procedure, shortened: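 Luminescence from CellTiter-Glo (30 min, RT) measured viability in the same wells as the beta-lactamase reporter readout. Cells: GeneBLAzer RXR-alpha HEK 293T, 2% charcoal-stripped FBS. Compound exposure 16 hr, 37 C.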
# [3] = qHTS assay to identify small molecule antagonists of the retinoid acid receptor (RAR) signaling pathway - cell viability counter screen (AID 1159551); also: nearly all actives have a fitted effect of over 35% in size
# Procedure, shortened: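 Cytotoxicity counter screen: ATP content quantified by CellTiter-Glo luminescence in C3RL4 cells treated 6 hr at 37 C with compound and retinol (1 uM final). Cells plated at 1,000/well and cultured overnight before dosing.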
# [4] = qHTS assay to identify small molecule antagonists of the retinoic acid receptor (RAR) signaling pathway (AID 1159552; also: nearly all actives have a fitted effect of over 50% in size)
# Procedure, shortened: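 Luminescence from a RARE luciferase reporter in C3RL4 cells served as read-out. Cells received compounds together with 1 uM final retinol and incubated 6 hr at 37 C before detection reagent was added for 30 min at room temperature.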
# [5] = qHTS assay to identify small molecule antagonists of the estrogen related receptor (ERR) signaling pathway from Tox21 library - cell viability counter screen (AID 1224834); also: nearly all actives have a fitted effect of over 30% in size; also: potency is read from the fitted curve at half-maximal effect
# Procedure, shortened: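 CellTiter-Fluor fluorescence, read after 30 min at 37 C, measures viability of ERR cells. Cells plated at 2,000/well and incubated 6 h before pin-tool compound addition, then exposed 17.5 hours at 37 C.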
# [6] = target: Luciferin 4-monooxygenase (Photinus pyralis) (UniProt P08659); assay: qHTS assay to identify small molecule inhibitors of firefly luciferase (AID 1224835); also: series mostly up to about 120 µM; nearly all actives have a fitted effect of over 25% in size
# Luciferin 4-monooxygenase (Photinus pyralis), sequence (P08659 whole entry, looked up): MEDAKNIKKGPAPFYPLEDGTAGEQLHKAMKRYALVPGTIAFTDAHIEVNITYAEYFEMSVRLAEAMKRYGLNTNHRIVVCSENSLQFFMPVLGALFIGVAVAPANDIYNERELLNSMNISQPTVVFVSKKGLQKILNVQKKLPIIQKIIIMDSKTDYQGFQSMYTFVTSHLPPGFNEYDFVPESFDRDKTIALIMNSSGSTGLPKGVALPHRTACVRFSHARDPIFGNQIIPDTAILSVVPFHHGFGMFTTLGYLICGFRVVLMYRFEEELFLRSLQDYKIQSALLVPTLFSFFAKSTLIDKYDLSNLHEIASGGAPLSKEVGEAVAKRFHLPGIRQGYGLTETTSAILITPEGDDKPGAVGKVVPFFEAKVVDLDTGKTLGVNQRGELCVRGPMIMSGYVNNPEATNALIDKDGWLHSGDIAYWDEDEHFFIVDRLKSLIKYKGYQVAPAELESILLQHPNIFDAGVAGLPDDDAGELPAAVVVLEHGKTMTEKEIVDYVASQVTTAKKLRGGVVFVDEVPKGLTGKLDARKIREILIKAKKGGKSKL
# Procedure, shortened: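 Biochemical qHTS: compounds run as interplate titrations against purified firefly enzyme, with D-luciferin and ATP each at its KM concentration. Light output recorded by CCD imaging.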
# [7] = qHTS assay to identify small molecule agonists of the constitutive androstane receptor (CAR) signaling pathway - cell viability counter screen (AID 1224836); also: series mostly up to about 92 µM; nearly all actives have a fitted effect of over 45% in size
# Procedure, shortened: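 Viability read-out: CellTiter-Fluor fluorescence after 23 h compound exposure at 37 C/5% CO2 in double-stable HepG2-CYP2B6-hCAR cells, with PK11195 present at 0.75 uM final; compounds tested in 15-point titration.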
# [8] = qHTS assay to identify small molecule antagonists of the constitutive androstane receptor (CAR) signaling pathway - cell viability counter screen (AID 1224837); also: series mostly up to about 92 µM; nearly all actives have a fitted effect of over 45% in size
# Procedure, shortened: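 Cytotoxicity counter-screen: CellTiter-Fluor fluorescence after 23 h compound exposure (15-point qHTS) in double-stable HepG2-CYP2B6-hCAR cells, with 50 nM CITCO added.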
# [9] = qHTS assay to identify small molecule antagonists of the estrogen related receptor signaling pathway with the pleiotropic PPARgamma coactivator (PGC) from Tox21 10K library - cell viability counter screen (AID 1224840; active = well fitted cell-killing curve with a large enough effect in the repeat runs, not every such curve was filed as active; also: nearly all actives have a fitted effect of over 40% in size)
# Procedure, shortened: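 Counter-screen for cytotoxicity: after 17.5 h compound exposure at 37 C, CellTiter-Fluor reagent added to PGC/ERR cells for 30 min and fluorescence read. Cells were seeded at 2,000 per well 6 h before dosing.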
# [10] = qHTS assay to identify small molecule antagonists of the estrogen related receptor signaling pathway with the pleiotropic PPARgamma coactivator (PGC) from Tox21 10K library (AID 1224841; call rule not given here; also: actives are mostly falling curves and most rising ones were filed inactive; nearly all actives have a fitted effect of over 50% in size; also: potency is read from the fitted curve at half-maximal effect; as to activity, negative = inhibition: series mostly up to about 92 µM)
# Procedure, shortened: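 Luminescence (One-Glo, 30 min at room temperature) after 18 h compound treatment at 37 C of PGC/ERR reporter cells plated at 2,000 cells/well and settled 6 h beforehand.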
# [11] = qHTS assay to identify small molecule agonists of the estrogen related receptor signaling pathway with the pleiotropic PPARgamma coactivator (PGC) from Tox21 10K library (AID 1224842); also: nearly all actives have a fitted effect of over 15% in size
# Procedure, shortened: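 PGC/ERR reporter cell line, 2,000 cells per well, incubated 6 h at 37 C before 23 nL compound in DMSO was added. After 18 h at 37 C, One-Glo luminescence read following 30 min at room temperature.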
# [12] = target: Nuclear receptor subfamily 1 group I member 3 (Homo sapiens) (UniProt Q14994); assay: qHTS assay to identify small molecule agonists of the constitutive androstane receptor (CAR) signaling pathway (AID 1224839);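 also: HepG2 cells stably carrying human CAR and a CYP2B6 luciferase reporter; series mostly up to about 92 µM; nearly all actives have a fitted effect of over 15% in size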
# Nuclear receptor subfamily 1 group I member 3 (Homo sapiens), sequence (Q14994 whole entry, looked up): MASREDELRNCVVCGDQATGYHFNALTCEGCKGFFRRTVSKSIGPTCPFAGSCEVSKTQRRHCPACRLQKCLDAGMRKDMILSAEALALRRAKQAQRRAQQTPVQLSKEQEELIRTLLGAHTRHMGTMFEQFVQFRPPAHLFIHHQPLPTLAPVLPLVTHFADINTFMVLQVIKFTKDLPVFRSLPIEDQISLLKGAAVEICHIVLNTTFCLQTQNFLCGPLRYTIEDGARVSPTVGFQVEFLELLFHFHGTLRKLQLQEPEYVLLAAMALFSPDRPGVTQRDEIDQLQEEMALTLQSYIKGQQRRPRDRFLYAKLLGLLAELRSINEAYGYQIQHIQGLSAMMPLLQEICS
# Procedure, shortened: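 Luminescence read-out (ONE-Glo, 30 min, room temperature) from double-stable HepG2-CYP2B6-hCAR cells exposed 24 h to 15-point compound series in presence of 0.75 uM PK11195 final.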
# [13] = qHTS assay to identify small molecule antagonists of the estrogen related receptor (ERR) signaling pathway - cell viability counter screen (AID 1224818);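 also: series mostly up to about 46 µM; viability measured after 17.5 h of compound exposure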
# Procedure, shortened: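 Cytotoxicity counter screen: fluorescence from CellTiter-Fluor, added after 17.5 h compound exposure at 37 C and read 30 min later. ERR cell line seeded at 2,000 cells/well, preincubated 6 h before dosing.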
# [14] = qHTS assay to identify small molecule antagonists of the estrogen related receptor signaling pathway with the pleiotropic PPARgamma coactivator (PGC) cell viability counter screen (AID 1224822; also: series mostly up to about 46 µM)
# Procedure, shortened: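 Viability counter-screen read by fluorescence intensity after 30 min with CellTiter-Fluor at 37 C; PGC/ERR reporter cells were exposed to compounds for 17.5 h at 37 C following a 6 h preincubation.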
# [15] = target: Nuclear receptor subfamily 1 group I member 3 (Homo sapiens) (UniProt Q14994); assay: qHTS assay to identify small molecule antagonists of the constitutive androstane receptor (CAR) signaling pathway (AID 1224838);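 also: HepG2 cells stably expressing hCAR with CYP2B6 luciferase reporter stimulated by CITCO; nearly all actives have a fitted effect of over 40% in size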
# Procedure, shortened: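 Antagonism measured as luciferase signal (ONE-Glo, 30 min, room temperature) in CAR-stimulated cells: HepG2-CYP2B6-hCAR double-stable line exposed 24 hr at 37 C to compound in a 15-point series plus 50 nM CITCO.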
# [16] = qHTS assay to identify small molecule agonists of the retinoic acid receptor (RAR) signaling pathway (AID 1159553)
# Procedure, shortened: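 Luminescence was measured 30 min after luciferase reagent addition at room temperature. Before that, C3RL4 reporter cells (1,000 per well, plated overnight) were treated with compound for 6 hr at 37 C and 5% CO2.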
structure (smiles),measurement,setting,value
[O]=[Bi],activation,[1],-1.06% [at 6.98 µM]
same,"activity change, negative = cytotoxicity",[2],0.795% [at 6.97 µM]
same,"activity change, negative = cytotoxicity",[3],-0.124% [at 8.39 µM]
same,"activity, negative = inhibition",[4],92.1% [at 8.39 µM]
same,"viability change, negative = cytotoxic",[5],0.391% [at 8.39 µM]
same,"activity change, negative = inhibition",[6],1.77% [at 10.5 µM]
same,"viability change, negative = cytotoxic",[7],0.628% [at 8.39 µM]
same,"activity change, negative = cytotoxicity",[8],-5.97% [at 8.39 µM]
same,"viability change, negative = cytotoxic",[9],-7.88% [at 8.39 µM]
same,Potency,[10],2.11 µM (active)
same,activation,[11],-4.11% [at 8.39 µM]
Cn1c(=O)c2c(ncn2CC(=O)O)n(C)c1=O,Potency,[1],inactive
same,Potency,[2],inactive
same,Potency,[3],inactive
same,Potency,[5],inactive
same,Potency,[8],inactive
same,Potency,[9],inactive
CN1CCN(CCCN2c3ccccc3Sc3ccc(S(=O)(=O)N(C)C)cc32)CC1,Potency,[1],inactive
same,Potency,[2],23.9 µM (active)
same,Potency,[3],inactive
same,Potency,[5],26.6 µM (active)
same,Potency,[6],inactive
same,Potency,[12],inactive
same,Potency,[11],inactive
CCc1cccc(N(C)C(N)=Nc2cccc3ccccc23)c1,Potency,[1],inactive
same,Potency,[2],inactive
same,Potency,[3],inactive
same,outcome,[13],inactive
same,outcome,[14],inactive
same,Potency,[5],inactive
same,Potency,[8],inactive
same,Potency,[15],inactive
same,Potency,[12],inactive
same,Potency,[9],inactive
CCCCC(CC)COC(=O)COc1ccc(Cl)cc1C (stereo not drawn),Potency,[1],inactive
same,Potency,[2],inactive
same,Potency,[3],inactive
same,Potency,[5],inactive
same,Potency,[6],inactive
same,Potency,[7],inactive
same,Potency,[8],inactive
same,Potency,[15],inactive
same,Potency,[9],inactive
CC(=O)[C@H]1CC[C@H]2[C@@H]3C[C@H](C)C4=CC(=O)CC[C@]4(C)[C@H]3[C@@H](O)C[C@]12C,Potency,[1],inactive
same,Potency,[2],inactive
same,Potency,[3],inactive
same,Potency,[16],inactive
same,Potency,[5],inactive
same,Potency,[6],inactive
same,Potency,[7],inactive
same,Potency,[15],inactive
same,Potency,[9],inactive
same,Potency,[10],inactive
CCn1cc(C(=O)O)c(=O)c2cc(F)c(N3CCNCC3)nc21,Potency,[1],inactive
same,Potency,[2],inactive
same,Potency,[3],inactive
same,Potency,[5],inactive
same,Potency,[6],inactive
same,Potency,[7],inactive
same,Potency,[8],inactive
same,Potency,[9],inactive
CN1CCCN=C1/C=C/c1cccs1,Potency,[1],inactive
same,Potency,[2],inactive
same,Potency,[3],inactive
same,Potency,[16],inactive
same,Potency,[5],inactive
same,Potency,[6],inactive
same,Potency,[7],inactive
same,Potency,[8],inactive
same,Potency,[15],inactive
same,Potency,[9],inactive
OC(CCCN1CCCCC1)(c1ccccc1)c1ccccc1,Potency,[1],inactive
same,Potency,[2],inactive
same,Potency,[3],inactive
same,Potency,[5],inactive
same,Potency,[6],inactive
same,Potency,[7],inactive
same,Potency,[8],inactive
same,Potency,[12],inactive
same,Potency,[9],inactive
same,Potency,[10],inactive
same,Potency,[11],inactive
CCCC(=O)O[C@]1(C(=O)COC(=O)CC)CC[C@H]2[C@@H]3CCC4=CC(=O)CC[C@]4(C)[C@H]3[C@@H](O)C[C@@]21C,activation,[1],11.5% [at 15.8 µM]
same,"activity change, negative = cytotoxicity",[2],2.05% [at 15.8 µM]
same,"activity change, negative = cytotoxicity",[3],-1.52% [at 19 µM]
same,"viability change, negative = cytotoxic",[5],2.61% [at 19 µM]
same,"activity change, negative = inhibition",[6],4.64% [at 23.6 µM]
same,"viability change, negative = cytotoxic",[7],10.6% [at 19 µM]
same,"activity change, negative = cytotoxicity",[8],6.46% [at 19 µM]
same,"activity, negative = inhibition",[15],2.05% [at 19 µM]
same,activation,[12],-0.514% [at 19 µM]
same,"viability change, negative = cytotoxic",[9],-4.48% [at 19 µM]
CCC1(C)CC(=O)NC1=O (stereo not drawn),Potency,[1],inactive
same,Potency,[2],inactive
same,Potency,[3],inactive
same,outcome,[13],inactive
same,outcome,[14],inactive
same,Potency,[5],inactive
same,Potency,[6],inactive
same,Potency,[8],inactive
same,Potency,[9],inactive
CC(CCO)CCc1ccccc1 (stereo not drawn),Potency,[1],inactive
same,Potency,[2],inactive
same,Potency,[3],inactive
same,Potency,[5],inactive
same,Potency,[6],inactive
same,Potency,[7],inactive
same,Potency,[9],inactive

# Reference: PubChem BioAssay (Tox21)
